Hits are enriched below; roughly 18% of the tested compounds scored in any of these assays.
TGFb inhibitor – TGF-b pathway inhibition | 1.2% of 410,000 active | Potency, µM (doses to about 46.1 µM), usual class: inhibitors | HepG2 CAGA-GFP TGF-b/SMAD3 reporter, GFP fluorescence, 18 h; TGF-beta stimulated, 500 pg/mL final; note: nearly all actives have a fitted effect of over 65% in size
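Cell-based qHTS in HEPG2 carrying a CAGA-GFP Smad reporter; compounds added before 500 pg/mL final TGF-beta, 18 h incubation at 37 degrees C, GFP fluorescence quantified per cell by imaging cytometry.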
DT40 TDP1 no CPT – qHTS for Inhibitors of human tyrosyl-DNA phosphodiesterase 1 (TDP1): qHTS in cells in absence of CPT; DT40 Tdp1-/- hTDP1 cells, no CPT, ATP luminescence, 48 h; Potency, µM (series often up to 46.2 µM), hits mostly inhibitors; 15% of 420,000 active; note: nearly all actives have a fitted effect of over 55% in size
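Seeded 400 DT40-hTDP1 cells/well (vehicle DMSO, no 20 nM CPT); pinned compounds; ≥48 hr at 37 °C; CellTiter-Glo luminescence as viability measure.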
HepG2 viability – HepG2 cytotoxicity, counter-screen for TGF-b inhibitors; HepG2 CAGA-GFP viability, ATP luminescence, 18 h; Potency, µM (series often up to 46.1 µM), actives largely listed as cytotoxic; 0.76% of 410,000 active; AID 588856
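HepG2 CAGA-GFP cells (1000/well, DMEM with 1% FBS) received compound, then TGF-beta at 500 pg/mL final, and were incubated 18 hours at 37 degrees C. Viability was read by CellTiter-Glo luminescence. Media-only wells were set as complete cell-killing and DMSO as no toxicity.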
TDP1 cell CPT – DT40-hTDP1 cell growth loss with CPT; chicken DT40 Tdp1-/-;hTDP1 cells + 20 nM CPT, ATP luminescence, 48 h; Potency, µM (top dose mostly 46.2 µM), usual class: inhibitors; 12% of 420,000 active; note: nearly all actives have a fitted effect of over 55% in size
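Chicken DT40 Tdp1-/- cells complemented with human TDP1, 400 cells/well, exposed to compounds plus 20 nM camptothecin for at least 48 h at 37 C; viability read as ATP content by CellTiter-Glo luminescence.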
IL1B secr inh – blocks inflammasome-driven IL-1 beta release. THP-1 LPS/ATP IL-1B secretion, AlphaLISA, 16 h; stronger effect = lower value. activity change, % at 57.5 µM. 4.7% of 360,000 active. AID 743279; in the data active = activity change below about -50%; inconclusive = mostly about -30% to -49%
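Secreted IL-1B measured by AlphaLISA bead assay after 16 h compound exposure of THP-1 cells; compounds (final up to 57.5 uM) added 1 h before LPS (250 ng/mL) and ATP (1.25 mM) stimulation; lower signal means less secretion.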
TDP1 inh – blocks human tyrosyl-DNA phosphodiesterase 1. Q9NUW8. recombinant TDP1, AlphaScreen DNA substrate cleavage. Potency, µM (doses to about 130 µM), usual class: inhibitors. 0.28% of 350,000 active; note: nearly all actives have a fitted effect of over 40% in size
Target sequence (Q9NUW8 whole entry, looked up): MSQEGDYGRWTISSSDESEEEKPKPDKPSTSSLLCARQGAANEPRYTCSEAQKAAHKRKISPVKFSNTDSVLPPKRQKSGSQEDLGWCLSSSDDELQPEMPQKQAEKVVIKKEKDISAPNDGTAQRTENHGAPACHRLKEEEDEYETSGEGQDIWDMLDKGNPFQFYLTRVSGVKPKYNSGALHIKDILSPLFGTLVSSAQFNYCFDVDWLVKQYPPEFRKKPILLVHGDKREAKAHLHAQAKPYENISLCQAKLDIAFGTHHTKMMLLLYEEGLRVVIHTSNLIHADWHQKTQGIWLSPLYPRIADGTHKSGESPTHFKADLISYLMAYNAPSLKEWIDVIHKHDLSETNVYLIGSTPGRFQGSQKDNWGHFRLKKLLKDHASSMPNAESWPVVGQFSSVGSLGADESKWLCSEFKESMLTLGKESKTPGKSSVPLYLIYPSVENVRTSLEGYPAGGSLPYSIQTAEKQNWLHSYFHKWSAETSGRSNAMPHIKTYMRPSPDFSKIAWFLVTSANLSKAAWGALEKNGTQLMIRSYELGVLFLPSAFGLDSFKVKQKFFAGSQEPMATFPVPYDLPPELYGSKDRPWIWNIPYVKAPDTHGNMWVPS
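Recombinant E. coli-expressed Tdp1 (1 nM) preincubated with compound 15 min at RT, then 5'-biotin/3'-phosphotyrosine-FITC DNA substrate (15 nM) added for 5 min. AlphaScreen beads (10 ug/ml) added, 10 min RT; tyrosine-FITC cleavage read as signal loss.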
Numbers stand for hits; . = inactive; ? = inconclusive; / = no result shown; [ ] = another dose, or the depositor's remark. Unless noted, calls come from the whole dose curve; as a rule, active = well fitted curve in the direction sought with a large enough effect; inconclusive = small, poorly fitted or top-dose-only effect, or another doubt; inactive = no such curve, though single readings can be large; an effect the other way counts as inactive or inconclusive.

SMILES	TGFb inhibitor	DT40 TDP1 no CPT	HepG2 viability	TDP1 cell CPT	IL1B secr inh	TDP1 inh
Cc1ccc(-c2nc3cc(NS(=O)(=O)c4ccc(C)cc4)ccc3o2)cc1	?	?	.	14µM	.	.
COc1ccc(S(=O)(=O)NCCC(=O)NC2CCCCC2C)cc1[N+](=O)[O-] (configuration not stated)	.	.	.	.	.	18µM
CCc1ccc(NC(=O)c2ccc(CNS(=O)(=O)c3ccc4c(c3)C(C)(C)C(=O)N4C)cc2)cc1	.	4.1µM	.	?	/	.
Cc1cccc(NC2=C(Cl)C(=O)OC2OC(=O)c2ccco2)c1 (configuration not stated)	.	21µM	.	21µM	.	.
Cc1ccc(NS(=O)(=O)c2ccc3nc(-c4ccccc4)[nH]c3c2)c(Br)c1	.	23µM	.	15µM	/	.[12.3 µM]
CCn1c2ccccc2c2nc3cc(OC)c(OC)cc3nc21	.	13µM	.	13µM	-52	/
COc1ccc(CNC(=O)c2sc3nc4c(c(C(F)(F)F)c3c2N)CCC4)cc1OC	?	16µM	.	?	?	.
O/N=C/c1ccc2ccccc2n1	.	.	.	.	.	/
CCc1ccc(C(=O)CN(C#N)c2nc(C)cc(C)n2)cc1	?	?	11µM	?	.	.
CC1CCC(C(C)C)C(P(=O)(c2ccccc2)c2ccccc2)C1 (configuration not stated)	/	/	/	/	/	.
O=c1c2ccccc2[nH]c2ccc(F)cc12	.	9.2µM	.	21µM	.	.
COC(=O)c1ccccc1NC(=S)NC(NC(=O)c1ccccc1[N+](=O)[O-])C(Cl)(Cl)Cl (configuration not stated)	.	.	.	.	.	.
CN1CCC(=O)N(CCOc2ccccc2)CC1	.	.	.	?	.	/
O=C(CCc1ccccc1)Nc1ccccc1C(F)(F)F	.	.	.	.	.	.
COc1ccc(-c2ccc(C(=O)Nc3ccc(Cl)cc3)c3occc23)c(C)c1	.	?	.	?	.	/
O=C(O)CC[C@H](NC(=O)c1ccccc1C(=O)O)C(=O)O	/	/	/	/	/	.
COc1cc(OC)c2c(-c3cccc(-c4sccc4C(C)=O)c3)cc(=O)oc2c1	?	4.11µM	.	3.66µM	.	.
O=C(NCc1ccccn1)c1cc(S(=O)(=O)N2CCN(c3ccccc3)CC2)ccc1Cl	?	18.4µM	.	10.3µM	.	.
CC(=O)c1cccc(-c2ccnc3c2CC(C(=O)NCc2cccs2)O3)c1 (configuration not stated)	?	0.731µM	.	0.731µM	.	/
COc1ccc(Cn2cc(CN3CC(N4CCN(C)CC4)CS3(=O)=O)nn2)cc1 (configuration not stated)	/	?	/	.	.	/
COc1ccc(NC(=O)C(c2ccccc2)n2c(=O)c(-c3ccco3)nc3ccccc32)cc1 (configuration not stated)	/	9.2µM	/	10.3µM	.	/
Cn1c(=O)n(C)c2cc(NS(=O)(=O)c3ccc(C(C)(C)C)cc3)c(NCc3ccccc3)cc21	?	23µM	.	21µM	/	.[12.3 µM]
O=C(Nc1ccc(OC(F)(F)F)cc1)C(NS(=O)(=O)c1cccc2nsnc12)c1ccccc1 (configuration not stated)	?	?	.	16µM	/	.
O=C(O)c1ccc(-c2nc(-c3ccccc3Cl)cs2)cc1	.	.	.	.	.	.
Cc1cc2cc(CNC(=O)c3ccc(Br)o3)ccc2n1C	.	.	.	25.9µM	.	/
SMILES	TGFb inhibitor	DT40 TDP1 no CPT	HepG2 viability	TDP1 cell CPT	IL1B secr inh	TDP1 inh
CCOc1ccccc1CNC(=O)CN1C(=O)CCn2nc(-c3cn(C)c4ccccc34)cc21	.	?	.	?	/	.
Cc1nc(-c2ccncc2)nc(NCCNc2ncccc2C(F)(F)F)c1Cl	.	7.31µM	.	11.6µM	.	/
NC(=O)NNc1cccc(Cl)n1	.	.	.	.	.	.
CN(C)C(=O)CSc1nc2ccccc2n1Cc1ccccc1	.	?	.	?	.	.
Cc1[nH]c(=O)[nH]c(=O)c1/C=N/NC(=O)CCNC(=O)OC(C)(C)C	.	.	.	.	-60	.
CC(C)=CCC/C(C)=C/Cc1c(O)ccc(C(=O)/C=C/c2ccc(O)cc2)c1O	?	21µM	.	?	-80	.
Cc1c(-c2nc(N)nc(Nc3ccc(F)cc3)n2)oc2ccccc12	.	?	.	?	/	.
O=C(c1ccc(CSc2nc3ccncc3n2Cc2ccccc2F)cc1)N1CCCCC1	?	?	.	.	/	.
Cc1c(C)n(Cc2ccc(F)cc2)c2ccc(C(=O)NCc3ccco3)cc12	.	?	.	?	/	.
CCOC(=O)c1cc(-c2ccc(F)cc2)n(CCC(=O)NCCc2ccc(C)cc2)c1C	?	21µM	.	?	/	.
Cc1cc(=O)[nH]c2nnc(-c3ccc(Cl)cc3)n12	?	?	.	.	.	/
Cn1c(N)c(C(=O)COC(=O)c2cc(C3CC3)nc3ccccc23)c(=O)n(C)c1=O	.	18.4µM	.	13µM	.	.
COc1ccc(Cn2c(C)nc3c(c2=O)c2nc4ccccc4nc2n3Cc2ccco2)cc1	.	8.2µM	.	15µM	.	/
CCOc1cc(NC(=O)c2ccccn2)c(OCC)cc1NC(=O)c1ccc(C)cc1	.	3.3µM	.	5.2µM	.	.
COCCN(C(=O)COC(=O)c1c(C)nn(-c2ccccc2)c1C)c1c(N)n(Cc2ccccc2)c(=O)[nH]c1=O	.	.	.	.	.	/
CC(C)c1c(C(=O)NCCN2CCOCC2)cnn1-c1nccc(-c2cccs2)n1	/	?	/	.[9.04 µM]	/	/

Assay outcomes: PubChem, National Center for Advancing Translational Sciences (NCATS)
